In PubChem BioAssay (EPA / NIEHS) one finds AC50 and outcome data, which are given here for 29 molecules.

The structures appear in SMILES notation. Records with an inconclusive call do not appear. Calls of active or inactive are those of the source. Rule for the calls: active = hit-call score of the fitted dose curve at least 0.9, where 1 is the maximum; inconclusive = response in the unintended direction; inactive = score below 0.9.

The experiment deals with bovine Estrogen Receptor (ER), ESR1 (gene 407238) (UniProt P49884). The experiment in a line: NVS_NR_bER: NovaScreen (NVS) Nuclear Receptor Binding Assay for bovine Estrogen Receptor (ER) (AID 2283345).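 Note: actives lower the bound radioligand count which means they displace the ER ligand.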 As for the experimental part: NVS_NR_bER is a biochemical, single-readout assay that uses extracted gene-proteins from Bovine uterine membranes in a tissue-based cell-free assay. Measurements were taken 18 hours after chemical dosing in a 96-well plate.NVS_NR_bER is one of one assay component(s) measured or calculated from the NVS_NR_bER assay. It is designed to make measurements of radioligand binding, a form of binding reporter, as detected with scintillation counting signals by Lysate-based radiodetection technology.Data from the assay component NVS_NR_bER was analyzed into 1 assay endpoint. This assay endpoint, NVS_NR_bER, was analyzed in the positive analysis fitting direction relative to DMSO as the negative control and baseline of activity. Using a type of binding reporter, loss-of-signal activity can be used to understand changes in the binding as they relate to the gene ESR1. Furthermore, this assay endpoint can be referred to as a primary readout, because the performed assay has only produced 1 assay endpoint. To generalize the intended target to other relatable targets, this assay endpoint is annotated to the nuclear receptor intended target family, where the subfamily is steroidal.
bovine Estrogen Receptor (ER), ESR1 (gene 407238), sequence (P49884 whole entry, looked up): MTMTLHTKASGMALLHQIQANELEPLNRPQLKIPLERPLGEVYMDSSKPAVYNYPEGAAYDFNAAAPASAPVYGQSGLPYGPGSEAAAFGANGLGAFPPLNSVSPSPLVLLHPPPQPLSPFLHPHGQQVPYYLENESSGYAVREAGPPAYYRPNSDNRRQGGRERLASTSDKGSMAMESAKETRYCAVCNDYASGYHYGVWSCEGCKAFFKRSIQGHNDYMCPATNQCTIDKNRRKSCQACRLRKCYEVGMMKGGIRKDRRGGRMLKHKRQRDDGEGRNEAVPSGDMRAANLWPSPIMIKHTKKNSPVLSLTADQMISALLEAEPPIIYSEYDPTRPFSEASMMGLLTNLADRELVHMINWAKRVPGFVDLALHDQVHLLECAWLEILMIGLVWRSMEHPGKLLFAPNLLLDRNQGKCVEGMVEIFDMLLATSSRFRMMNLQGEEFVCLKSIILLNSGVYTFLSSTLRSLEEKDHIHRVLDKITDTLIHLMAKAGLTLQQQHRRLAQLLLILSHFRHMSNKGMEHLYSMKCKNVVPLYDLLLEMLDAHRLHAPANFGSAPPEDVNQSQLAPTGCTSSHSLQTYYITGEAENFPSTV
Binding assays used specific radioligands (tritiated, iodinated) with non-radioactive competitive displacement ligands in agonist or antagonist protocols (as indicated) and various reference compounds and inhibitors to titrate specific binding to receptors and transporters. Most enzyme assays (CYPs, kinases, phosphatases, proteases, HDACs) used recombinant protein and specific substrates (fluorescence mostly, some colorimetric and radioactive) and inhibitors, followed by a biochemical separation of substrate and product. All assays for the biochemical HTS were initially run in duplicate at a single concentration (10 uM for CYP450 assays and 25 uM for all others). […] Each assay was run with positive and negative controls, and concurrent controls on every plate. The follow-up (secondary) screen tested active chemical-pairs in concentration series, as well as a few additional assays not tested in the primary screen, some selected negative inactives, and several cases re-run in the concentration series for confirmatory purposes.
As for `Clc1ccc(COC(Cn2ccnc2)c2ccc(Cl)cc2Cl)cc1` (centres undefined), the concentration at half-maximal activity (AC50) (in general, the midpoint of the concentration-response curve, whichever way the signal moves) is 0.7 µM (active).

Regarding `Clc1ccc(C2(Cn3cncn3)CC(Br)CO2)c(Cl)c1` (centres undefined), the call was inactive.

As to `C=CC(=O)OCCCCCC(C)C`, the result was inactive.

Take `CCOC(=O)/C=C(C)/C=C/C[C@@H](C)CCCC(C)C`: the molecule was called inactive.

Take `COP(=S)(OC)Oc1ccc(Sc2ccc(OP(=S)(OC)OC)cc2)cc1`: the outcome was inactive.

Take `CC(C)(c1ccc(OCC2CO2)cc1)c1ccc(OCC2CO2)cc1` (centres undefined): the result was inactive.

Turning to `NC(=O)O`, the outcome was inactive.

Turning to `C[C@]12CC[C@H](O)CC1=CC[C@@H]1[C@@H]2CC[C@]2(C)C(=O)CC[C@@H]12`, the AC50 was 3.16 µM (active).

Turning to `O=C(Cc1ccccc1)c1ccccc1`, the call was inactive.

As for `ClC1=C(Cl)[C@]2(Cl)[C@H]3[C@H]([C@H]4C=C[C@H]3C4)[C@@]1(Cl)C2(Cl)Cl`, the molecule was called inactive.

As to `COP(=O)(OC)O/C(=C\Cl)c1cc(Cl)c(Cl)cc1Cl`, the outcome was inactive.

Take `CC(C)(c1ccccc1)c1ccc(O)c(C(C)(C)c2ccccc2)c1`: the molecule was called inactive.

As to `C=C(C)C(=O)[O][Sn]([CH2]CCC)([CH2]CCC)[CH2]CCC`, the result was inactive.

Consider `ClCC(Cl)CCl`, for which the molecule was called inactive.

As to `O=[N+]([O-])c1ccc2c3c(cccc13)CC2`, the result was inactive.

With `CCC[CH2][Sn]([CH2]CCC)([CH2]CCC)[O]C(=O)c1ccccc1`, the molecule was called inactive.

For `CCCCCCCCCCCCCCCC[n+]1ccccc1`, the call was inactive.

Turning to `CCOP(=S)(OCC)Oc1nc(Cl)c(Cl)cc1Cl`, the call was inactive.

`O=C(OC1CCCCC1)c1ccccc1C(=O)OC1CCCCC1`: the molecule was called inactive.

In the case of `COP(=S)(OC)Oc1cc(Cl)c(Br)cc1Cl`, the call was inactive.

As to `CCOP(=S)(OCC)SCSP(=S)(OCC)OCC`, the molecule was classed as inactive.

`NNC(=S)NN`: the molecule was classed as inactive.

Turning to `C[C@H]1CCCC(=O)CCC/C=C/c2cc(O)cc(O)c2C(=O)O1`, the AC50 is 0.0119 µM (active).

Take `C(=NC1CCCCC1)=NC1CCCCC1`: the molecule was classed as inactive.

Take `O=[N+]([O-])c1c(Cl)c(Cl)cc(Cl)c1Cl`: the molecule was classed as inactive.

With `COC(=O)c1sccc1S(=O)(=O)NC(=O)Nc1nc(C)nc(OC)n1`, the result was inactive.

`CC(C)OC(=O)Nc1ccccc1`: the molecule was called inactive.

`Nc1ccc(-c2ccc(N)c(Cl)c2)cc1Cl`: the result was inactive.

Regarding `O=S(=O)(c1ccc(Cl)cc1)c1ccc(Cl)cc1`, the result was inactive.
